Data: PubChem BioAssay AID504910 (Southern Research Specialized Biocontainment Screening …, 2011)
Measured potencies and affinities stand elsewhere. Active and inactive are the calls of the source. How the calls were made is not given here.

Experiment: HepG2 cell cytotoxicity, cytotoxicity control, set 4 (AID 504910)
Conditions: series mostly up to 50 µM

**Q.** Which outcome does the source give for Cc1nc(SCc2ccccc2Cl)[nH]c(=O)c1C here?
**A.** The outcome was “inactive”.

**Q.** Which outcome does the source give for CCC(Sc1nc2ccccc2c(=O)[nH]1)C(=O)Nc1cccc(OC)c1 (stereo unspecified) here?
**A.** The outcome was “inactive”.

**Q.** Which outcome does the source give for CN(C)C(=O)CSc1nc2ccccc2c(=O)[nH]1 here?
**A.** Its outcome is “inactive”.

**Q.** For O=C(CSc1nc2ccccc2c(=O)[nH]1)NCc1ccc(Cl)cc1, which outcome is on record?
**A.** Its outcome is “inactive”.

**Q.** Which outcome does the source give for O=c1[nH]c(=S)[nH]c2ccccc12 here?
**A.** Its outcome is “inactive”.

**Q.** Which outcome does the source give for Cc1cnc(SCC(=O)NC2CCCCC2)[nH]c1=O here?
**A.** Its outcome is “inactive”.

**Q.** Which outcome does the source give for CNC(=O)CSc1nc2ccccc2c(=O)[nH]1 here?
**A.** The outcome was “inactive”.

**Q.** For CC[C@@H](CO)NCCN[C@@H](CC)CO, which outcome is on record?
**A.** The outcome was “inactive”.

**Q.** For Cc1[nH]c(=S)[nH]c(=O)c1C, which outcome is on record?
**A.** Its outcome is “inactive”.

**Q.** Which outcome does the source give for Cc1cc(=O)[nH]c(=S)[nH]1 here?
**A.** The outcome was “inactive”.

**Q.** With COc1cccc(NC(=O)CSc2nc3ccccc3c(=O)[nH]2)c1 as the compound, how does the outcome read?
**A.** The outcome was “inactive”.

**Q.** With CC1CCN(C(=O)C2CCN(c3nnc(-n4cccc4)s3)CC2)CC1 as the compound, how does the outcome read?
**A.** The outcome was “inactive”.

**Q.** For CN[C@@H]1[C@H](O[C@H]2[C@H](O[C@H]3[C@H](O)[C@@H](O)[C@H](N=C(N)N)[C@@H](O)[C@@H]3N=C(N)N)O[C@@H](C)[C@]2(O)C=O)O[C@@H](CO)[C@H](O)[C@H]1O, which outcome is on record?
**A.** The outcome was “inactive”.

**Q.** Which outcome does the source give for CCCc1cc(C(N)=S)ccn1 here?
**A.** Its outcome is “inactive”.

**Q.** For CC(C)CCNC(=O)CSc1nc2ccccc2c(=O)[nH]1, which outcome is on record?
**A.** The outcome was “inactive”.

**Q.** Which outcome does the source give for COC(=O)C(C)Oc1ccc(Cc2ncc(C(F)(F)F)cc2Cl)cc1 (stereo unspecified) here?
**A.** The outcome was “inactive”.

**Q.** Which outcome does the source give for O=C(CSc1ccccn1)NC1CCCCC1 here?
**A.** The outcome was “inactive”.

**Q.** With CCSc1nc2ccccc2c(=O)[nH]1 as the compound, how does the outcome read?
**A.** Its outcome is “inactive”.

**Q.** With Cc1nc(SCC(=O)N(C)c2ccccc2)[nH]c(=O)c1C as the compound, how does the outcome read?
**A.** Its outcome is “inactive”.

**Q.** With CC1CCN(C(=O)CSc2nc3ccccc3c(=O)[nH]2)CC1 as the compound, how does the outcome read?
**A.** The outcome was “inactive”.

**Q.** For Cc1nc(SCC(=O)NCCC(C)C)[nH]c(=O)c1C, which outcome is on record?
**A.** Its outcome is “inactive”.

**Q.** Which outcome does the source give for CN(C(=O)CSc1nc2ccccc2c(=O)[nH]1)C1CCCCC1 here?
**A.** The outcome was “inactive”.

**Q.** Which outcome does the source give for COc1c(N2CCNC(C)C2)c(F)cc2c(=O)c(C(=O)O)cn(C3CC3)c12 (stereo unspecified) here?
**A.** Its outcome is “inactive”.

**Q.** With CCSc1nc(C)c(C)c(=O)[nH]1 as the compound, how does the outcome read?
**A.** Its outcome is “inactive”.

**Q.** Which outcome does the source give for CC(C)CCNC(=O)CSc1nc2c(c(=O)[nH]1)CCC2 here?
**A.** Its outcome is “inactive”.

**Q.** Which outcome does the source give for O=C(CSc1nc2ccccc2c(=O)[nH]1)NC1CCCC1 here?
**A.** Its outcome is “inactive”.

**Q.** Which outcome does the source give for COC(=O)c1ccc(CNc2c(N3CCCC3)c(=O)c2=O)cc1 here?
**A.** Its outcome is “inactive”.

**Q.** Which outcome does the source give for Cc1cc(=O)[nH]c(SCC(=O)NC2CCCCC2)n1 here?
**A.** The outcome was “inactive”.

**Q.** Which outcome does the source give for Cc1cc(Br)ccc1NC(=O)c1cnc(N2CCN(c3ccccn3)CC2)c2ccccc12 here?
**A.** Its outcome is “inactive”.

**Q.** Which outcome does the source give for Cc1ccc(NC(=O)CSc2nc3ccccc3c(=O)[nH]2)cc1Cl here?
**A.** The outcome was “inactive”.

**Q.** Which outcome does the source give for CC[N+](C)(CC)CCCCOc1ccc2c(c1)C(=O)c1cc(OCCCC[N+](C)(CC)CC)ccc1-2 here?
**A.** The outcome was “inactive”.
